For 8 molecules, growth results are on record in PubChem BioAssay (NCI).

Test systems include NCI-H23 lung; NCI-H226 lung; NCI-H322M lung; HOP-62 NSCLC; NCI-H460 lung; HOP-92 NSCLC; NCI-H522 lung; A549/ATCC NSCLC; 786-0 renal; COLO 205 colon; DU-145 prostate; K-562 leukemia; MALME-3M melanoma; MDA-MB-231 breast; RXF 393 renal; SF-268 CNS; SF-539 CNS; UACC-257 melanoma; M14 melanoma; SF-295 CNS.
Holding throughout (experiment): NCI-60 one-dose screen, 48 h (100 = growth as untreated, 0 = no growth, -100 = all killed)
Conditions in all cases: 10 µM unless noted

Molecules are shown by their SMILES. About 83,000 compounds went through this panel and 20% of them were active in at least one assay; those are over-represented in the sample as a whole.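 Cell lines were cultured in 96-well plates, exposed to a single compound concentration, and assessed for percent growth 48 hours later.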 Values without a mark were called inactive. Calls of active or inactive are those of the source. The calls were made as follows: active = growth percent below 10; inactive = the rest.

As for `COc1ccc(C2C=C(c3ccc(N)cc3)N=C3SC=CN32)cc1OC` (stereo unspecified), the growth is 101% in the assay on NCI-H23 lung; 107% in the assay with NCI-H226 lung; 102% in the assay with NCI-H322M lung; 108% with HOP-62 NSCLC; 116% in the assay on NCI-H460 lung; 109% in the assay with HOP-92 NSCLC. The growth was 101% in the assay with NCI-H522 lung; 99.7% in the assay on A549/ATCC NSCLC; 104% in the assay with 786-0 renal; 114% in the assay with COLO 205 colon; 107% with DU-145 prostate; 97.5% with K-562 leukemia. Besides, the growth in the assay with MALME-3M melanoma is 92.8%; in the assay with MDA-MB-231 breast, 123%; in the assay on RXF 393 renal, 110%; in the assay with SF-268 CNS, 104%; in the assay on SF-539 CNS, 99.9%; in the assay on UACC-257 melanoma, 103%. Further, the growth with M14 melanoma is 106%.

Regarding `Fc1ccccc1-c1nc(-c2nc3cc(Cl)c(Cl)cc3[nH]2)c2ccccn12`, the growth in the assay on NCI-H23 lung was 69.2%; with NCI-H226 lung, 78.5%; in the assay on NCI-H322M lung, 67.8%; in the assay on HOP-62 NSCLC it was 68.8%; in the assay with NCI-H460 lung, 57.3%; with HOP-92 NSCLC, 49.6%. The growth in the assay on NCI-H522 lung is 72.5%; in the assay on A549/ATCC NSCLC it was 72.2%; with 786-0 renal it was 86.4%; in the assay on COLO 205 colon it was 89.6%; in the assay on DU-145 prostate it was 51.5%; in the assay on K-562 leukemia, 73.1%. The growth in the assay with MALME-3M melanoma was 34.5%; in the assay with MDA-MB-231 breast, 91.4%; in the assay on RXF 393 renal, 69.2%; in the assay with SF-268 CNS it was 77.4%; in the assay with UACC-257 melanoma, 82.2%; in the assay with M14 melanoma, 71%.

For the molecule `CC(=O)Nc1ccc(S(=O)(=O)n2ccc(-c3ccc4c(c3)CCC(C)(C)O4)n2)cc1`, the growth with NCI-H23 lung was 56.6%; in the assay on NCI-H226 lung, 52.4%; in the assay with NCI-H322M lung, 89%; in the assay with HOP-62 NSCLC, 94.4%; with NCI-H460 lung, 41.4%; in the assay with HOP-92 NSCLC, 69.8%. Further, the growth is 54% in the assay with NCI-H522 lung; 57.8% in the assay on A549/ATCC NSCLC; 79.8% with 786-0 renal; 88.8% with COLO 205 colon; 83.5% in the assay with DU-145 prostate; 36.7% with K-562 leukemia. Also, the growth was 82.5% in the assay with MALME-3M melanoma; 88.6% with MDA-MB-231 breast; 77.3% with SF-268 CNS; 60.2% in the assay with SF-295 CNS; 73.8% in the assay on SF-539 CNS; 46% with UACC-257 melanoma. The growth in the assay on M14 melanoma is 64.7%.

Regarding `COc1ccc(-c2ccc(-c3ccc(-c4ccc(C(=N)N)cc4)s3)s2)cc1OC`, the growth in the assay on NCI-H23 lung was 88.7%; with NCI-H226 lung, 96.7%; in the assay on NCI-H322M lung it was 111%; in the assay on HOP-62 NSCLC, 86%; with NCI-H460 lung, 97.7%; in the assay with HOP-92 NSCLC it was 33.1%. Further, the growth is 99.9% in the assay on NCI-H522 lung; 43.1% in the assay on A549/ATCC NSCLC; 93% in the assay with 786-0 renal; -14.7% (active) with COLO 205 colon; 36.4% in the assay with DU-145 prostate; -50% (active) in the assay with K-562 leukemia. In addition, the growth in the assay on MALME-3M melanoma was 92.6%; in the assay with MDA-MB-231 breast, 80.2%; with SF-268 CNS, 87.1%; in the assay with SF-295 CNS it was 99.7%; in the assay on SF-539 CNS, 88.9%; in the assay with UACC-257 melanoma, 103%. In the assay with M14 melanoma, the growth is 99%.

For the molecule `Cn1c2ccc(Br)cc2c2c3c(c4c5ccccc5[nH]c4c21)C(=O)N(O)C3=O`, the growth is -42.6% (active) in the assay with NCI-H23 lung; 24.1% in the assay with NCI-H226 lung; -68% (active) in the assay with NCI-H322M lung; -67.8% (active) in the assay with HOP-62 NSCLC; -14.8% (active) in the assay on NCI-H460 lung; -77.3% (active) in the assay on HOP-92 NSCLC. Moreover, the growth in the assay with NCI-H522 lung is -67% (active); in the assay with A549/ATCC NSCLC, -13.8% (active); in the assay with 786-0 renal it was -93.8% (active); in the assay on COLO 205 colon, -84.4% (active); in the assay on DU-145 prostate, -71.1% (active); in the assay on K-562 leukemia it was -8.92% (active). Moreover, the growth is -85% (active) in the assay with MALME-3M melanoma; -74.1% (active) in the assay on MDA-MB-231 breast; -99.5% (active) in the assay on RXF 393 renal; -45.7% (active) in the assay on SF-268 CNS; -92.6% (active) in the assay with SF-539 CNS; -33.7% (active) with UACC-257 melanoma. For the same molecule, in the assay with M14 melanoma, the growth is -78.2% (active).

As for `CN(C)c1ncnc2c1ccn2C1OC(CO)C(O)C1O` (stereo unspecified), the growth was 54.5% in the assay with NCI-H23 lung; 72.7% in the assay on NCI-H226 lung; 3.23% (active) in the assay on NCI-H322M lung; 50.8% in the assay on HOP-62 NSCLC; 45.6% in the assay with NCI-H460 lung; -6.76% (active) in the assay with HOP-92 NSCLC. Moreover, the growth was 90.9% with NCI-H522 lung; 61.4% in the assay with A549/ATCC NSCLC; 34.8% with 786-0 renal; 54.3% in the assay on COLO 205 colon; 3.87% (active) in the assay with DU-145 prostate; 50.4% in the assay on K-562 leukemia. Besides, the growth in the assay with MALME-3M melanoma is 133%; in the assay with MDA-MB-231 breast it was 0.0846% (active); in the assay on RXF 393 renal it was 67.9%; in the assay on SF-268 CNS, 40.1%; with SF-539 CNS, 67.8%; with UACC-257 melanoma it was 111%. Besides, the growth with M14 melanoma is 58.7%.

On to `COc1ccc(N=Cc2c(O)ccc3c2oc2cc(Cl)c(O)c(Cl)c23)cc1`, for which the growth in the assay on NCI-H23 lung was 93.7%; with NCI-H226 lung, 101%; in the assay on NCI-H322M lung, 122%; in the assay with HOP-62 NSCLC it was 95%; with NCI-H460 lung it was 99.8%; in the assay with HOP-92 NSCLC it was 88.8%. Further, the growth in the assay with NCI-H522 lung was 68.1%; in the assay on A549/ATCC NSCLC, 95.5%; in the assay with 786-0 renal, 88.8%; in the assay with COLO 205 colon, 131%; in the assay on DU-145 prostate it was 125%; in the assay with K-562 leukemia, 81.1%. Also, the growth in the assay with MALME-3M melanoma was 106%; in the assay on MDA-MB-231 breast, 107%; with SF-268 CNS, 105%; in the assay on SF-295 CNS it was 115%; in the assay on SF-539 CNS it was 96.7%; in the assay on UACC-257 melanoma, 76.5%. In the assay on M14 melanoma, the growth was 94.9%.

Regarding `Cc1ccc(-c2cc3nc(-c4ccccc4)nc(C(Cl)Cl)n3n2)cc1`, the growth is 30.3% in the assay with NCI-H23 lung; 70.9% in the assay with NCI-H226 lung; -85.9% (active) in the assay with NCI-H322M lung; -60.1% (active) in the assay with HOP-62 NSCLC; -48% (active) with NCI-H460 lung; -81.5% (active) in the assay on HOP-92 NSCLC. Further, the growth in the assay on NCI-H522 lung is 95.4%; in the assay with A549/ATCC NSCLC, -58.1% (active); with 786-0 renal, -79.3% (active); with COLO 205 colon, -66.1% (active); in the assay on DU-145 prostate it was -93.9% (active); in the assay on K-562 leukemia, 20.2%. Besides, the growth with MALME-3M melanoma is -3.1% (active); in the assay on MDA-MB-231 breast it was -49.7% (active); with SF-268 CNS it was -56.6% (active); with SF-295 CNS it was -69.8% (active); in the assay with SF-539 CNS it was -60.4% (active); in the assay on UACC-257 melanoma, 18.3%. For the same molecule, the growth in the assay with M14 melanoma was 96.2%.
